NPR1 antag: Natriuretic polypeptide receptor (hNpr1) antagonism - Primary qHTS. Atrial natriuretic peptide receptor 1 (Homo sapiens), P16066. Potency, µM (top dose mostly 46.3 µM), hits mostly inhibitors. AID 1347048, 2019. 76,000 compounds, 1.6% hits. HEK293 hNpr1 GloSensor cGMP, ANP-stimulated luminescence; calls by dose curve; also: nearly all actives have a fitted effect of over 60% in size
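HEK293 cells stably expressing human Npr1 and cGMP GloSensor pGS-40F, loaded 2 h with 2% GloSensor reagent, given compound 30 min at room temperature. Luminescence read before and 20 min after 0.1 nM hNppA.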
3T3 cytotox: Cytotoxic Profiling in NIH 3T3 Cell Line of Diverse Libraries Using Quantitative High-Throughput Screening | Potency, µM (doses to about 96.7 µM), hits mostly inhibitors | AID 1345082, 2018 | NIH 3T3 viability, CellTiter-Glo ATP luminescence, 48-72 h | 94,000 compounds, 4.3% hits; also: nearly all actives have a fitted effect of over 55% in size
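Viability of NIH 3T3 cells after 48 or 72 hr compound treatment at 37 °C was assessed by CellTiter-Glo, with luminescence imaged following a 10 min room-temperature step.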
GPT2 inhibitor: Primary qHTS assay for inhibitors of Glutamate pyruvate transaminase 2 (GPT2); Recombinant GPT2, coupled pyruvate oxidase/HRP Amplex Red fluorescence; 100,000 compounds, 0.25% hits; Potency, µM (titrated, usually from 57.7 µM), usual class: inhibitors; Alanine aminotransferase 2 (Homo sapiens), Q8TD30; also: nearly all actives have a fitted effect of over 60% in size
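GPT2 10ng/uL, a-KG 250uM, L-Ala 2mM, HEPES pH7.5 + 0.0001% Tween; 30 min RT. Then Amplex mix (PO/HRP/ThPP), 30 min RT dark, fluorescence. AOA 50uM used as positive control.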
FLuc inh: Firefly luciferase inhibition profiling of diverse chemical library using quantitative high-throughput screening; AID 1347043, 2019; purified P. pyralis luciferase, luminescence, biochemical; 76,000 compounds, 2.5% hits; Luciferin 4-monooxygenase (Photinus pyralis), P08659; Potency, µM (titrated, usually from 115 µM), usual class: inhibitors; also: nearly all actives have a fitted effect of over 65% in size
Target sequence (P08659 whole entry, looked up): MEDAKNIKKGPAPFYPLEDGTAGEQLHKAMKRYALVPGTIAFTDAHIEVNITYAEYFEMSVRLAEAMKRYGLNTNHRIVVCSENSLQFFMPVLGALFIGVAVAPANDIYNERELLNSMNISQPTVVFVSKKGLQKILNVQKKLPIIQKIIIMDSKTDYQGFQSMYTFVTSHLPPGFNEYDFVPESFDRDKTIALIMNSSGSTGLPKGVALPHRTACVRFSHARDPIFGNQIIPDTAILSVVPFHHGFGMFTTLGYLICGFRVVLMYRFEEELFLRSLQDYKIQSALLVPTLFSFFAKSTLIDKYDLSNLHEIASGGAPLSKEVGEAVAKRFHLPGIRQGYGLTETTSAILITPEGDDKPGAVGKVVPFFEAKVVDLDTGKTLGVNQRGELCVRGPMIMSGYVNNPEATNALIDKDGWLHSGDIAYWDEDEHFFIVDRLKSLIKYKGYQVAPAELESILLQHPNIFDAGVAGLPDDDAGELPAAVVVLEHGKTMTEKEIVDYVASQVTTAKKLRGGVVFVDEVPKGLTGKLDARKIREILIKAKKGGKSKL
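Cell-free enzyme assay, 10nM P. pyralis luciferase, luciferin and ATP each at 10uM. Inhibition profiled over a 6-point titration, read as luminescence.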
HEK cytotox: Cytotoxic Profiling in HEK 293 Cell Line of Diverse Libraries Using Quantitative High-Throughput Screening. HEK 293 viability, ATP luminescence (CellTiter-Glo), 48-72 h. Potency, µM (doses to about 115 µM), usual class: inhibitors. 94,000 compounds, 6.6% hits. AID 1345083, 2018; also: nearly all actives have a fitted effect of over 60% in size
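HEK 293 seeded at 250 cells/well receive compound via pintool. After 48 or 72 hr at 37 degree Celsius, 5% CO2 and 95% humidity, CellTiter-Glo is dispensed and luminescence read following 10 min at room temperature.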
Each line names hits and unclear results; the compound was inactive in the other large screens. Most compounds without a hit are left out; they make up all but 10% or so of the library. Unless noted, calls follow the shape of the dose curve; as a rule, active = well fitted curve in the direction sought with a large enough effect; inconclusive = small, poorly fitted or top-dose-only effect, or another doubt; inactive = no such curve, though single readings can be large; an effect the other way counts as inactive or inconclusive.

O=C(c1ccc2c(c1)N(C(=O)c1ccccc1)CC2)N1CCN(c2cccc(Cl)c2)CC1	3T3 cytotox inconclusive, HEK cytotox 32µM
COC1CCN(c2cc(-c3ccccn3)nc3c(C)noc23)CC1	3T3 cytotox inconclusive, HEK cytotox 63µM
CCOc1ccc(C(=O)N2CCCN(c3cc(-c4ccc(OC)cc4)[nH]n3)CC2)cc1OCC	HEK cytotox inconclusive
Cc1ccccc1N1CCN(C(=O)c2ccc(Cn3ccn4nc5c(c4c3=O)CCCC5)cc2)CC1	3T3 cytotox inconclusive, HEK cytotox 20µM
CCOC(=O)C1CCN(C(=O)c2ccc3nc(-c4cccc(C)n4)oc3c2)CC1	none (no result: NPR1 antag, FLuc inh)
COc1ccc(-c2cc(-c3ccncc3)c3cncn3c2)cc1	3T3 cytotox 35µM, FLuc inh inconclusive, HEK cytotox inconclusive
CCOC(=O)[C@H](CCc1ccccc1)CC1(C(=O)N[C@H]2CCc3ccccc3N(CC(=O)O)C2=O)CCCC1	none (no result: NPR1 antag, 3T3 cytotox, FLuc inh, HEK cytotox)
C[C@@H]1CN(c2ccc3nnc(-c4ccccn4)n3n2)C[C@H](C)O1	3T3 cytotox 79.4µM, HEK cytotox inconclusive
O=C(NCCNC(=O)c1ccc(-c2cccc(C(F)(F)F)c2)cc1)Nc1ccccc1	HEK cytotox inconclusive (no result: NPR1 antag, GPT2 inhibitor, FLuc inh)
Cc1ccc(CN2CCC3(CC2)CC(=O)N(c2ccccc2)c2ccccc2O3)cc1	3T3 cytotox 40µM, HEK cytotox 32µM
COc1ccc(-c2cnc3[nH]cc(CC(=O)N(C)C)c3c2)cc1	NPR1 antag inconclusive, 3T3 cytotox 12.6µM, FLuc inh 22.4µM, HEK cytotox inconclusive
COc1cccc(N2C(=O)NC(=NC3CCCCC3)C23CCCN(Cc2ccc(F)cc2)C3)c1 (centres undefined)	3T3 cytotox 40µM, HEK cytotox inconclusive (no result: NPR1 antag, FLuc inh)
Cc1nc2c(NC(=O)Nc3cccc(C(F)(F)F)c3)cccn2n1	3T3 cytotox inconclusive, FLuc inh inconclusive, HEK cytotox 35µM
CNC(=O)N1CCC(C2CCN(C(=O)Cc3ccccc3)C2)CC1 (centres undefined)	none
CCNC(=O)c1coc(COc2ccc3c(c2)C(c2cccc(F)c2)N(C(=O)C(C)C)CC3)n1 (centres undefined)	3T3 cytotox inconclusive, HEK cytotox 40µM
N#Cc1ccc(CNC(=O)[C@@H]2Cc3nc[nH]c3CN2Cc2ccc(C(F)(F)F)cc2)cc1	none
COCCN[C@H]1[C@@H]2OC[C@@H](O2)[C@@H](NCc2ccc(OC(F)(F)F)cc2)[C@@H]1O	none
COCCN1CCCCCC(O)c2cc(C(=O)NCCN3CCCC3)ccc21 (centres undefined)	3T3 cytotox inconclusive, HEK cytotox inconclusive
COc1cccc(N2CCN(c3nc(C(=O)NCc4cccnc4)cs3)CC2)c1	NPR1 antag 11µM, 3T3 cytotox inconclusive, FLuc inh inconclusive, HEK cytotox 32µM
CCc1nc2c(c(-c3ccc(O)cc3)n1)CCN(Cc1ccccc1OC)CC2	3T3 cytotox inconclusive, HEK cytotox inconclusive
CCN1c2cc(C(=O)Nc3ccc(C)cc3Cl)ccc2C(=O)N2CCCCCC21 (centres undefined)	3T3 cytotox inconclusive, HEK cytotox 50µM
O=C(Nc1ccc2c(N3CCCCC3)ncnc2c1)c1ccsc1	3T3 cytotox inconclusive, GPT2 inhibitor inconclusive, FLuc inh inconclusive, HEK cytotox inconclusive
O=C(NCCCc1ccccc1)c1n[nH]c2c1CN(C(=O)c1cccc(Cl)c1)CC2	3T3 cytotox 35µM, HEK cytotox inconclusive (no result: NPR1 antag, FLuc inh)
C[S+](=O)([O-])NC1CCN(c2ccc3nnc(-c4ccccc4)n3n2)CC1	none (no result: NPR1 antag, GPT2 inhibitor, FLuc inh)
NCc1ccc(-c2ccc(F)cc2)cc1	3T3 cytotox 89.1µM, HEK cytotox 100µM (no result: NPR1 antag, FLuc inh)
C[C@H]1[C@@H]2[C@H]3OC(=O)[C@@H](C)[C@@H]3CC[C@@]2(C)CC[C@@H]1NC(=O)c1ccc(C#N)cc1	3T3 cytotox 89µM, HEK cytotox inconclusive
CCN1c2cc(C(=O)Nc3cccc(C(F)(F)F)c3)ccc2C(=O)N2CCCCCC21 (centres undefined)	3T3 cytotox inconclusive, HEK cytotox 12.6µM
CCC1Oc2ccc(NC(=O)Cc3ccccc3)cc2CN(Cc2ccc3c(c2)OCO3)C1=O (centres undefined)	3T3 cytotox inconclusive, HEK cytotox 35µM
Cc1cnc(C2CCOCC2)n1C1CCN(C(=O)Nc2ccc3c(c2)OCCO3)CC1	FLuc inh 35.5µM
COCC(=O)N1CCCC1C(=O)N1CCC(c2ccccc2)CC1 (centres undefined)	none (no result: NPR1 antag, FLuc inh)
O=C(c1cn2cc(-c3ccccc3)sc2n1)N1CCOCC1	3T3 cytotox inconclusive, HEK cytotox 89.1µM (no result: NPR1 antag, FLuc inh)
COCC(=O)N1CCCC(C(=O)N2CCC(c3ccccc3)CC2)C1 (centres undefined)	none (no result: NPR1 antag, FLuc inh)
CC1Oc2ccc(NC(=O)Cc3ccc(F)cc3)cc2CN(CCc2ccc(F)cc2)C1=O (centres undefined)	3T3 cytotox inconclusive, HEK cytotox inconclusive
CC(=O)N1CCC2(CC1)CN(C(=O)Cc1cccc(O)c1)Cc1ccccc1O2	none (no result: NPR1 antag, FLuc inh)
CC(=O)NC[C@H]1CCN(Cc2cccc(Cl)c2)C[C@H]1N(C)C	none
O=C(c1ccc(CCC2COc3ccccc3O2)cc1)N1CCCCC1 (centres undefined)	NPR1 antag inconclusive, 3T3 cytotox inconclusive, FLuc inh 35µM, HEK cytotox inconclusive
O=C(c1ccccc1F)N1CCC(C(=O)N2CCCC2c2nc3ccncc3[nH]2)CC1 (centres undefined)	none (no result: NPR1 antag, FLuc inh)
Cn1cc(CN2C[C@@H]3C[C@H]2C(=O)N(CC2CC2)c2ccccc2O3)c2ccccc21	3T3 cytotox 100µM, GPT2 inhibitor inconclusive, HEK cytotox inconclusive
CC(C)c1ccc(S(=O)(=O)c2nnn3c2nc(NC2CCCC2)c2ccccc23)cc1	none (no result: NPR1 antag, FLuc inh)
CCCN1CCCC12Cc1ccccc1CN(C(=O)c1c(C)noc1C)C2 (centres undefined)	none (no result: NPR1 antag, FLuc inh)
